Experimental findings from PubChem BioAssay (EPA / NIEHS) are described below.

What all share (settings): mRNA level, 48 h; actives raise or lower the signal
Read-out in assay [1]: ABC Transporter (ABCB1), ABCB1 (gene 5243)
The assay can be described thus: LTEA_HepaRG_ABCB1: Life Technologies and Expression Analysis (LTEA) Assay for ABC Transporter (ABCB1) using HepaRG (AID 2283460). The essentials: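 Human liver HepaRG line treated 48 h with up to 100 uM compound (eight half-log points, 0.5% DMSO); ABCB1 mRNA change fitted bidirectionally against DMSO controls.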

Read-out in assay [2]: growth arrest and DNA damage 45 (GADD45B), GADD45B (gene 4616)
In words: LTEA_HepaRG_GADD45B: Life Technologies and Expression Analysis (LTEA) Assay for growth arrest and DNA damage 45 (GADD45B) using HepaRG (AID 2283461). The essentials: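 Transcript level quantified by Fluidigm TaqMan qRT-PCR with three housekeeping genes for normalization, analyzed for up- or down-regulation against 0.5% DMSO. HepaRG cultures dosed 48 h at eight half-log concentrations up to 100 uM, duplicates.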

Read-out in assay [3]: ABC Transporter (ABCC3), ABCC3 (gene 8714)
The assay can be described thus: LTEA_HepaRG_ABCC3: Life Technologies and Expression Analysis (LTEA) Assay for ABC Transporter (ABCC3) using HepaRG (AID 2283462). The essentials: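 Transcript level by TaqMan qRT-PCR, normalised to three housekeeping genes, fitted in both directions relative to vehicle. Chemicals tested in duplicate at eight half-log concentrations up to 100 uM for 48 h on HepaRG cells (0.5% DMSO).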

Read-out in assay [4]: ABC Transporter (ABCC2), ABCC2 (gene 1244)
The assay can be described thus: LTEA_HepaRG_ABCC2: Life Technologies and Expression Analysis (LTEA) Assay for ABC Transporter (ABCC2) using HepaRG (AID 2283464). The essentials: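 Endpoint is ABCC2 transcript level from qRT-PCR, normalized to three housekeeping genes and fitted bidirectionally relative to DMSO. Human HepaRG cells received test chemical for 48 h at up to 100 uM (8 points, half-log steps, 0.5% DMSO), duplicate wells.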

Read-out in assay [5]: Broad substrate specificity ATP-binding cassette transporter ABCG2 (Homo sapiens) (UniProt Q9UNQ0)
The assay can be described thus: LTEA_HepaRG_ABCG2: Life Technologies and Expression Analysis (LTEA) Assay for ABC Transporter (ABCG2) using HepaRG (AID 2283465). The essentials:
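Gene expression of ABCG2 in HepaRG liver cells is quantified by qRT-PCR following 48 h exposure across an eight-point series topping at 100 uM. Values come from bidirectional fitting relative to DMSO vehicle.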

Read-out in assay [6]: ATP-citrate lyase (ACLY), ACLY (gene 47)
The assay can be described thus: LTEA_HepaRG_ACLY: Life Technologies and Expression Analysis (LTEA) Assay for ATP-citrate lyase (ACLY) using HepaRG (AID 2283466). A digest of the protocol:
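ACLY expression changes in human HepaRG liver cells are quantified by qRT-PCR after 48 h exposure to test chemicals (maximum 100 uM, half-log steps). Values are fitted in both directions relative to 0.5% DMSO vehicle.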

Read-out in assay [7]: Peroxisomal acyl-coenzyme A oxidase 1 (ACOX1) gene, ACOX1 (gene 51)
The assay can be described thus: LTEA_HepaRG_ACOX1: Life Technologies and Expression Analysis (LTEA) Assay for Peroxisomal acyl-coenzyme A oxidase 1 (ACOX1) gene using HepaRG (AID 2283467). A digest of the protocol: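 Human HepaRG hepatic cultures, 48 h treatment with test chemicals up to 100 uM. ACOX1 expression read by qRT-PCR relative to 0.5% DMSO vehicle.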

Read-out in assay [8]: Alkaline Phosphatase, Placental (ALPP) gene, ALPP (gene 250)
The assay can be described thus: LTEA_HepaRG_ALPP: Life Technologies and Expression Analysis (LTEA) Assay for Alkaline Phosphatase, Placental (ALPP) gene using HepaRG (AID 2283468). A digest of the protocol: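 ALPP transcript level, measured by qRT-PCR and normalized to three housekeeping genes (ACTB, GAPDH, POLR2A), after 48 h dosing of differentiated HepaRG in serum-free induction medium. Top concentration 100 uM with half-log dilutions (8 points, 0.5% DMSO, duplicates); bidirectional fitting relative to DMSO.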

Read-out in assay [9]: Bcl-2 (BAD) gene, BAD (gene 572)
In words: LTEA_HepaRG_BAD: Life Technologies and Expression Analysis (LTEA) Assay for Bcl-2 (BAD) gene using HepaRG (AID 2283469). The essentials:
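Activity values reflect up- or down-regulation of BAD mRNA in human HepaRG hepatic cells treated 48 h in serum-free medium, with eight-point half-log dosing capped at 100 uM and 0.5% DMSO vehicle.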

Read-out in assay [10]: Bcl-2 (BAX) gene, BAX (gene 581)
The assay can be described thus: LTEA_HepaRG_BAX: Life Technologies and Expression Analysis (LTEA) Assay for Bcl-2 (BAX) gene using HepaRG (AID 2283470). A digest of the protocol:
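Gene expression measured by Fluidigm qRT-PCR with three housekeeping genes for normalisation. HepaRG cells, plated 48 h beforehand, treated 48 h at up to 100 uM (8-point, half-log) in 0.5% DMSO. Bidirectional fitting versus DMSO.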

Read-out in assay [11]: adenosine kinase (ADK) gene, ADK (gene 132)
In words: LTEA_HepaRG_ADK: Life Technologies and Expression Analysis (LTEA) Assay for adenosine kinase (ADK) gene using HepaRG (AID 2283471). The essentials:
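ADK expression quantified by qRT-PCR, normalised to three housekeeping genes, after 48 h exposure of HepaRG cells to eight concentrations (top 100 uM, half-log steps, duplicate, 0.5% DMSO). Up- or down-regulation fitted relative to vehicle.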

Read-out in assay [12]: Alpha-fetoprotein (AFP) gene, AFP (gene 174)
In words: LTEA_HepaRG_AFP: Life Technologies and Expression Analysis (LTEA) Assay for Alpha-fetoprotein (AFP) gene using HepaRG (AID 2283472). The essentials:
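AFP transcript measured by TaqMan qRT-PCR with three housekeeping genes for normalization, after 48 h chemical treatment of HepaRG cells (top 100 uM, half-log steps, 0.5% DMSO). Gain or loss fitted against vehicle.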

Read-out in another assay: BCL2L11 (gene 10018)
The assay can be described thus: LTEA_HepaRG_BCL2L11: Life Technologies and Expression Analysis (LTEA) Assay for Bcl-2 (BCL2L11) gene using HepaRG (AID 2283473). The essentials:
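BCL2L11 transcript levels are measured by Fluidigm qRT-PCR, normalized to three housekeeping genes. HepaRG cultures were plated 48 h, then treated 48 h with test chemical (top 100 uM, half-log, 0.5% DMSO vehicle); curves were fitted bidirectionally against DMSO.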

Read-out in assay [13]: Apolipoprotein A-V (APOA5) gene, APOA5 (gene 116519)
The assay can be described thus: LTEA_HepaRG_APOA5: Life Technologies and Expression Analysis (LTEA) Assay for Apolipoprotein A-V (APOA5) gene using HepaRG (AID 2283474). The essentials: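 APOA5 transcript levels were quantified by qRT-PCR, normalized to three housekeeping genes, after 48 h chemical treatment of HepaRG cells (8 points, 100 uM maximum, half-log steps, 0.5% DMSO). Curves fitted in both directions against vehicle.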

Read-out in assay [14]: Apoptosis regulator Bcl-2 (Homo sapiens) (UniProt P10415)
In words: LTEA_HepaRG_BCL2: Life Technologies and Expression Analysis (LTEA) Assay for Bcl-2 gene using HepaRG (AID 2283475). The essentials: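 qRT-PCR of BCL2 transcript, normalized to three housekeeping genes (ACTB, GAPDH, POLR2A), after 48 h chemical exposure of HepaRG cells; concentrations top 100 uM with half-log dilutions, 0.5% DMSO vehicle, duplicates; changes up or down fitted relative to vehicle.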

Read-out in assay [15]: Bcl-2 (BID) gene, BID (gene 637)
The assay can be described thus: LTEA_HepaRG_BID: Life Technologies and Expression Analysis (LTEA) Assay for Bcl-2 (BID) gene using HepaRG (AID 2283476). The essentials: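 Duplicate 48 h treatments of HepaRG cells in serum-free induction medium spanned 100 uM downward in half-log steps, 0.5% DMSO. Transcript change quantified by qRT-PCR against three housekeeping genes, fitted up or down versus DMSO.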

Read-out in the next assay: Caspase-3 (Homo sapiens) (UniProt P42574)
In words: LTEA_HepaRG_CASP3: Life Technologies and Expression Analysis (LTEA) Assay for cysteine-aspartic acid protease (CASP3) using HepaRG (AID 2283477). The essentials: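 Expression of CASP3 was quantified by TaqMan qRT-PCR against three housekeeping genes (ACTB, GAPDH, POLR2A), bidirectionally versus 0.5% DMSO. HepaRG cultures received compounds in duplicate, top 100 uM with half-log steps, for 48 h in serum-free induction medium.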

Read-out in assay [16]: Cytochrome P450 (CYP24A1), CYP24A1 (gene 1591)
In words: LTEA_HepaRG_CYP24A1: Life Technologies and Expression Analysis (LTEA) Assay for Cytochrome P450 (CYP24A1) using HepaRG (AID 2283478). The essentials:
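mRNA of CYP24A1 quantified by TaqMan qRT-PCR (ACTB/GAPDH/POLR2A normalization) after 48 h chemical exposure of HepaRG cells, top concentration 100 uM, half-log steps, 0.5% DMSO vehicle, duplicates. Curves fitted bidirectionally against DMSO baseline.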

Read-out in assay [17]: Cytochrome P450 (CYP1A2), CYP1A2 (gene 1544)
In words: LTEA_HepaRG_CYP1A2: Life Technologies and Expression Analysis (LTEA) Assay for Cytochrome P450 (CYP1A2) using HepaRG (AID 2283479). The essentials:
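CYP1A2 transcript measured by TaqMan qRT-PCR against three housekeeping genes after 48-hour chemical exposure of HepaRG cells. Eight-point half-log series topping at 100 uM in 0.5% DMSO, duplicates; gain or loss fitted relative to vehicle.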

Active and inactive are the calls of the source. The calls were made as follows: active = hit-call score of the fitted dose curve at least 0.9, where 1 is the maximum; inactive = score below 0.9.

Sequence of Broad substrate specificity ATP-binding cassette transporter ABCG2 (Homo sapiens) (Q9UNQ0 whole entry, looked up): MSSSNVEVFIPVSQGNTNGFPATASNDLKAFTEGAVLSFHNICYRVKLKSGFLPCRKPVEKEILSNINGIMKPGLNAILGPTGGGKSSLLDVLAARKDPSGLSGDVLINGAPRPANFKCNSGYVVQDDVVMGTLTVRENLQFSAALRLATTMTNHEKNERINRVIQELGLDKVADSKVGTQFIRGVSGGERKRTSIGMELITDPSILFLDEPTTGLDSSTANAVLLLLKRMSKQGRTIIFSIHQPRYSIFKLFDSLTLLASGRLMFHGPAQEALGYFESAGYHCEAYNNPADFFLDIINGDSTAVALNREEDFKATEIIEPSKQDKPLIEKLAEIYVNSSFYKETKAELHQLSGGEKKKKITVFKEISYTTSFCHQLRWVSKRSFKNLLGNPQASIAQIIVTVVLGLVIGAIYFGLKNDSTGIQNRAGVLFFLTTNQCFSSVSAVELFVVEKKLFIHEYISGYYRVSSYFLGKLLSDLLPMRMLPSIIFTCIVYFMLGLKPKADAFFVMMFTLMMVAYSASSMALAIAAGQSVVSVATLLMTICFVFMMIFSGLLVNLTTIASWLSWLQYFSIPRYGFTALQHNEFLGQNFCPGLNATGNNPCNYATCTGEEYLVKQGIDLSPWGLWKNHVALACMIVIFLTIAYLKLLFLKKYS
Sequence of Caspase-3 (Homo sapiens) (P42574 whole entry, looked up): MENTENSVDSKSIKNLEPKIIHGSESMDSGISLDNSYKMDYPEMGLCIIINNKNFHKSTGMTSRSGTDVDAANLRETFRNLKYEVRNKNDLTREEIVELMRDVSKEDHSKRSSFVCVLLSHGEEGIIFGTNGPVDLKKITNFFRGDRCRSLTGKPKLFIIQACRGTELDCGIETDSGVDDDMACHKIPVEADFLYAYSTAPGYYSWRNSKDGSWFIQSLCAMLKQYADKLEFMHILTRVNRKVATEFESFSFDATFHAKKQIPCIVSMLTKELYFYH
Sequence of Apoptosis regulator Bcl-2 (Homo sapiens) (P10415 whole entry, looked up): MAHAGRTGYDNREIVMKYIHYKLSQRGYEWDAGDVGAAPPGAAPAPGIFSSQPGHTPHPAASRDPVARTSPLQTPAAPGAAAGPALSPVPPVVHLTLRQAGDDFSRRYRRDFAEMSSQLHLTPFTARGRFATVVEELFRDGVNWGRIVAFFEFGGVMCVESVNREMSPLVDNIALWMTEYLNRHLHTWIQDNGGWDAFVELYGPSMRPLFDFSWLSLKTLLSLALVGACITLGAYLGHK

A word on the AC50: it is the concentration at which the activity in the assay is half-maximal. For `Nc1cc2c3c(c1)C(c1ccccc1)=N[C@@H](NC(=O)c1cccnc1)C(=O)N3CC2`, the AC50 in assay [1] was 18.5 µM (active); in assay [17] it was 50 µM (active). The call in assay [2], in assay [3], in assay [4], in assay [5], in assay [6] and in assay [7] was inactive. The compound was called inactive (in [8]; in assay [9]; in [10]; in assay [11]; in [12]; in the assay with BCL2L11 (gene 10018)). In addition, the compound was called inactive (in assay [13]; in [14]; in [15]; with Caspase-3 (Homo sapiens); in assay [16]).

Take `O=[N+]([O-])c1ccccc1`: the result in assay [1], in [2], in assay [3], in [4], in assay [5] and in [6] was inactive. Also, the call in assay [7], in [8], in assay [9], in [10], in [11] and in assay [12] was inactive. Besides, the outcome (with BCL2L11 (gene 10018); in [13]; in assay [14]; in assay [15]; in the assay with Caspase-3 (Homo sapiens); in assay [16]) was inactive. Besides, the outcome in [17] was inactive.

For the compound `CC(C)(C)OOC(C)(C)C`, the compound was called inactive in assay [1], in assay [2], in assay [3], in assay [4], in [5] and in [6]. Also, the call in assay [7], in [8], in assay [9], in assay [10], in assay [11] and in assay [12] was inactive. In addition, the compound was classed as inactive (in the assay with BCL2L11 (gene 10018); in [13]; in assay [14]; in [15]; with Caspase-3 (Homo sapiens); in assay [16]). Besides, the call in assay [17] was inactive.

With `CCCCN(CCCC)N=O`, the result in [1], in assay [2], in assay [3], in [4], in assay [5] and in assay [6] was inactive. Also, the result in assay [7], in [8], in assay [9], in [10], in assay [11] and in [12] was inactive. The outcome (with BCL2L11 (gene 10018); in [13]; in [14]; in assay [15]; with Caspase-3 (Homo sapiens); in [16]) was inactive. For the same compound, in assay [17], the outcome was inactive.

With `O=P1(N(CCCl)CCCl)NCCCO1` (stereo not given), the compound was classed as inactive in assay [1], in assay [2], in assay [3], in [4], in assay [5] and in [6]. The outcome in assay [7], in assay [8], in assay [9], in assay [10], in assay [11] and in assay [12] was inactive. Also, the call (in the assay with BCL2L11 (gene 10018); in assay [13]; in assay [14]; in assay [15]; with Caspase-3 (Homo sapiens); in assay [16]) was inactive. Further, in [17], the result was inactive.
